VACV mCherry inh: inhibitors of vaccinia virus infection (mCherry reporter signal). 310,000 compounds, 0.63% hits. Vaccinia virus mCherry reporter infection, fluorescence. Potency, µM (titrated, usually from 36.5 µM), for inactives: at the highest dose activity change, negative = inhibition, usual class: inhibitors; calls by dose curve; tested in A549 cells; note: potency is the fitted concentration of half-maximal effect; nearly all actives have a fitted effect of over 35% in size
HCMV inh: human cytomegalovirus inhibition; HFF cells, HCMV-luciferase reporter, 72 h; stronger effect = lower value; activity change, negative = inhibition, % at 57.5 µM; 410,000 compounds, 4.5% hits; AID 1259415; in the data active = activity change below about -60%; inconclusive = no clear call, values can overlap the other calls; inactive = above about -39%
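Cell-based, HFFs, 1000 cells/well, 16 h 37C; cpds in DMSO + HCMV-luc, MOI 1 PFU/cell; 72 h 37C; OneGlo luminescence after 5 min RT; norm. to buffer vs Salinomycin 10uM.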
Sm TGR inh: inhibitors of Schistosoma mansoni thioredoxin glutathione reductase; Q962Y6; purified TGR, DTNB reduction, TNB absorbance 405 nm; 360,000 compounds, 3% hits; Potency, µM (highest dose often 114 µM), for inactives: top-dose activity change, negative = inhibition, most hits filed as inhibitors; AID 485364; note: potency is the fitted concentration of half-maximal effect; nearly all actives have a fitted effect of over 60% in size
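TGR 20 nM + NADPH 100 uM (dispensed conc.), cpd preinc 15 min RT; start with NADPH (500 uM addition) then DTNB (15 mM addition). Kinetic TNB absorbance, 405 nm filter. Four-parameter Hill fit across titration.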
HCV inh: blocks hepatitis C virus; AID 651820; Potency, µM (doses to about 41.8 µM), inactives show at the highest dose activity change, negative = inhibition, usual class: inhibitors; 340,000 compounds, 3.4% hits; Huh7.5.1 HCVcc-Cre infection, luciferase reporter, 44 h; note: potency is the fitted concentration of half-maximal effect
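A cell-based infection assay in which seeded cells (1,000 per well) receive test compound after 4 h, are inoculated with HCVcc-Cre at approximately 0.5 moi, and are incubated 44 h before luminescence detection.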
VACV Venus inh: inhibitors of vaccinia virus (Venus reporter) | Vaccinia virus Venus reporter expression, fluorescence | AID 720580 | 330,000 compounds, 0.46% hits | Potency, µM (highest dose often 36.5 µM), without a hit: at the top dose activity change, negative = inhibition, most hits filed as inhibitors; calls by dose curve; tested in A549 cells; note: potency is the fitted concentration of half-maximal effect; nearly all actives have a fitted effect of over 30% in size
FMDV antiviral: antivirals against foot and mouth disease virus. FMDV antiviral cell-based qHTS. Potency, µM (series often up to 57.9 µM), without a hit: at the top dose activity change, negative = inhibition, most hits filed as inhibitors. 410,000 compounds, 1.2% hits. AID 1159524; calls by dose curve; tested in HEK293T cells; note: read-out not given here; potency is the fitted concentration of half-maximal effect; nearly all actives have a fitted effect of over 45% in size
Numbers without * were called inactive; i = inactive; ? = inconclusive; . = not tested or not shown. The list is not random: actives were taken first. Their share in the collection is about 9.3%. Unless noted, calls come from the whole dose curve; as a rule, active = well fitted curve in the direction sought with a large enough effect; inconclusive = small, poorly fitted or top-dose-only effect, or another doubt; inactive = no such curve, though single readings can be large; an effect the other way counts as inactive or inconclusive. % is set by controls: 0 for no effect and ±100 for the full control effect.

SMILES	VACV mCherry inh	HCMV inh	Sm TGR inh	HCV inh	VACV Venus inh	FMDV antiviral
O=C(CSc1ncn[nH]1)c1cccc([N+](=O)[O-])c1	-5%	-27	-17%	-29%	-5%	0%
O=C(Nc1ccc(C(=O)N2CCCC(CO)C2)cc1)c1ccc(Br)o1 (configuration not stated)	i	7	.	7%	-11%	-1%
COc1cc(NC(=S)NCCCN2CCOCC2)c(OC)cc1NC(=O)c1ccco1	-5%	-1	?	6%	-10%	-2%
COc1ccc(CNC(=O)COC(=O)c2cc(C)nc3ccccc23)cc1	i	40	.	-1%	-4%	0%
Cc1cc(S(=O)(=O)N2CCN(Cc3noc(CCC(=O)N4CCCCC4)n3)CC2)ccc1F	-10%	-110*	-16%	.	-6%	-4%
COc1ccc(S(=O)(=O)N(C)C)cc1NC(=O)CN1CCN(C(=O)C2CC2)CC1	.	-8	-18%	10µM*	.	-2%
CC(=O)C1=C(c2ccc(Cl)c(Cl)c2)N(C(C)=O)n2c(nnc2C2CCCCC2)S1	-10%	33	2%	.	-11%	-14%
COc1cc2c(c(O)c1OC)-c1c(cc(OC)c(OC)c1OC)C[C@@H](C)[C@@H](C)C2	?	-60*	13%	-17%	-13%	-26%
CCN(CC)S(=O)(=O)c1ccc(NC(=O)c2ccc(CN3CCOCC3)cc2)cc1	?	-95*	-1%	?	?	.
NC(=O)c1c(N)sc2c1CCCC2	-17%	58	13µM*	8%	-10%	7%
Cc1cc(=O)n(C)c2ccc(S(=O)(=O)N3CCOCC3)cc12	.	-4	-14%	3%	.	-11%
CCOC(=O)C1(C)CCCN(C(=O)c2c(F)ccc(C)c2F)C1 (configuration not stated)	36%	-17	.	.	-10%	-15%
O=S(=O)(c1ccc(Br)c2ccccc12)N1CCCC1	i	-31	9%	-17%	-13%	-18%
COc1cc(Cl)ccc1OCc1cc(C(=O)N(C)C2CC(C)(C)NC(C)(C)C2)no1	i	-4	0%	.	-19%	-14%
COC(=O)c1ccc(COc2ccc(/C=N/NC(N)=S)cc2)o1	.	?	-5%	-28%	.	?
Cc1ccc(OCC(=O)Nc2ccc(S(=O)(=O)Nc3onc(C)c3C)cc2)cc1	-4%	10	89µM*	15%	-14%	3%
CC(/C=C/c1ccco1)=N\NC(=O)c1cccnc1	-7%	-9	35µM*	2%	-13%	.
CCOc1ccc(-c2nc(CSCC(=O)N3CCN(c4ccc(F)cc4)CC3)c(C)o2)cc1	?	-9	20%	.	-28%	?
CCOC(=O)c1ccc(N2C(=O)c3n[nH]c(-c4cccs4)c3C2c2cccc(O)c2)cc1 (configuration not stated)	-19%	-3	3%	.	-14%	35µM*
O=C1COc2ccc(-c3csc(NCCc4ccccc4)n3)cc2N1	-20%	15	-3%	?	-13%	40µM*
COc1ccc(S(=O)(=O)Nc2ccccc2C(F)(F)F)cc1	.	28	-3%	15%	.	8%
COCC(=O)Nc1ccccc1Br	i	-12	0%	22%	-5%	-1%
CCCOC(=O)C1[C@H]2C(=O)N(Cc3ccco3)C[C@]23C=C[C@H]1O3 (some centres not stated)	2%	11	25µM*	18%	-1%	3%
Cc1nc(N2CCCCC2)sc1C(=O)c1cccc([N+](=O)[O-])c1	-26%	-73*	1%	?	-21%	-13%
COc1cccc(CN2CCNC(=O)C2CC(=O)N2CCOc3ccccc3C2)c1OC (configuration not stated)	-3%	8	-4%	7%	2%	5%
